Results reported in the supplement of paper PMC12632987.

T1: FBXL12, Q9NXK8
T1 chain: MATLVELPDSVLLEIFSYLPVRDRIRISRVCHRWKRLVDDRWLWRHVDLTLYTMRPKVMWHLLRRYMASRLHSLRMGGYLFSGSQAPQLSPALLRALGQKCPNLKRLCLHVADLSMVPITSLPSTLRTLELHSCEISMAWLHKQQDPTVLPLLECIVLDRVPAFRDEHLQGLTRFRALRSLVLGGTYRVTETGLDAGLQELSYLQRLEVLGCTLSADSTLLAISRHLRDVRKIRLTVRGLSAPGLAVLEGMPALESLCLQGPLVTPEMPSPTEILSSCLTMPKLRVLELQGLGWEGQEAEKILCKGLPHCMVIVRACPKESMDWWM

B1: FBXL12_hotspot_16_23 (protein)
chain: KIMVVRVRGRTPEELRPTLDRAVEIAIGLMKAGVDAIIFVAVVERAEDLPAVEALVAERRAALEAAAKEHGSKLEVVVGVAADEEAVEARVKALEEELEA
B2: FBXL12_hotspot_147_13 (protein)
chain: REVTVVVQLGAQAESTARYAAELVVGLGEAGVGRIRVVVRSARLEDALLAARELARAVARLPESVEVEVTFEGLSPEDVARARAVYEATLAAERAAQAAA
B3: FBXL12_hotspot_186_37 (protein)
chain: MLLRVSFSPDDSPAQIQAGVDIAVAIVEGLAERGRLEDFVEAARSLLESLRANAARIKRPEAQAVFDAAVARLAEIAEEVAERYPENEEIKELLEELREA
B4: FBXL12_hotspot_162_16 (protein)
chain: MKRLLILSFVIKATESPEEAKKRLKQFEEYALEMIEEALKNPEFKVVVVLASDGSPEDLEWVKEAAKRIKEKFPEVEVEVFETGEAAEKRIEELEEEAER
B5: FBXL12_hotspot_186_39 (protein)
chain: MELRVRFSEDMSVEQMRAGLDIAVAILEGLAERGRIEDLVAAARSLLDSLEAGRARIKDPAFDEVVDDALRRIAAILERAAERYPDNEELRAALERVRAA
B6: FBXL12_hotspot_186_32 (protein)
chain: MELRVSLSASMSVEQMRANAEIAVAIVEGLAERGLWEDLDAAARSLAASLRAAVERLQRPEAAAVAAEALERLAEIVARALEEHPENERLAATLAEIRAA
B7: FBXL12_hotspot_16_21 (protein)
chain: KIMIIKVVAPTEEAARSGIETATKIAKGLMEAGVDAIILLAVAEEEALLPFLEELVEKHKEELEEAAKKYGAKLKVIVGTRADLAALEAEAEAIAAELEA
B8: FBXL12_hotspot_16_17 (protein)
chain: RDIVVVVGLLTAERVRSTLERAAEIVEGLRAAGVDRINVVIYAETEEAWAELERLEPTIVARIRAAVAAAGGELHIHRTREEAEKTREEILAEIDEEEEA
B9: FBXL12_hotspot_186_31 (protein)
chain: KDLQVRVRLGLDLETTRSTLRYAVALAEALKARGLTASLRSLARSLRESAIEVLKKTKDEEIYEAILEALEELAKVVADDPEALAIVKEAIEEVERLKEE
B10: FBXL12_hotspot_147_15 (protein)
chain: MEVTIRVVLGPGSESTVETAIALAAGLHEAGVEKIRIEVEAEDPEEALRAAERLAVEVGRKADVDEILAYDSRTGELLKRLDREEIKEIREEAERREREA
B11: FBXL12_hotspot_186_40 (protein)
chain: MELRVRFSPDMSVAQRRAGADIAVAILEGLAERGEIEELVEAARSLLDSLEAARARIQDPEFAAVAAAALARIAAILEEAAKRYPENEEIKEALARVKAA
B12: FBXL12_hotspot_16_19 (protein)
chain: KDIILSVGVEEAERVEPSLELALEIVKGLKEAGVDRINVVIYAETEEAYKKIEELKDTILKEIEEAVKEAGGKLSVHKTKEAAEKEIERILEEIDKREEE
B13: FBXL12_hotspot_186_25 (protein)
chain: QRIEVRVSFSEDLEQARAGLELAIGLLEALLARGLIESAASLARSTVRAARELAARTDDEEVKRLLAEGLERIAEILRKHPELAEELEEVERAAREIRER
B14: FBXL12_hotspot_186_41 (protein)
chain: MEVRVSVPADAPLEVVRSTMKYAVELAKELKERGELEALASLGKSLVKLRKELKKAGAPEEKLKAVDEAIKEVAKILEEALKEHPDNEELKKALEELKKA
B15: FBXL12_hotspot_186_33 (protein)
chain: MELRVSLSADMTPEQMRANAEIAVAIVAGLAERGRVEDLVAAARSLAASLRAAVARLQRPEVAAIAAEALARLAEIVAAAAARHPDNEDLRAALAELRAA
B16: FBXL12_hotspot_186_28 (protein)
chain: SDLEVRVTLGEDLETTKSTLDYAVALAEALKARGLTGSLRSLARSFRESAIARLKKSDDPEIYDAILEAAEKLREVVADDPEAKAIIDEAIAEIKAIKAE
B17: FBXL12_hotspot_186_27 (protein)
chain: QQLEFRVVTRLDPEITRSTLDTAIGLVESLLERGLIEQAKSAAEAILEEIERTLAESDDPEIHAILAESLRRLAEVLSRDPRLAPLLERARELLARIEAR
B18: FBXL12_hotspot_141_10 (protein)
chain: RGLVIVIATAAVPEEVRAAVRAAAREAAAAAGVALRFEEAEDEEAAEELRERLLAEAEEEGYDAVGVLVLTSPEMSAERAIAYVRALVAFVAARVARLEA
B19: FBXL12_hotspot_16_22 (protein)
chain: KIMIIKVVAATPEAARGTIETATKIAKGLMEAGVDAVILQAVAEKEEILPFLKELVEEKEKELKEVAKKYGSKLEVFVGTAADLEELEKEVKEKEKELEA
B20: FBXL12_hotspot_16_20 (protein)
chain: KIMIIRVVAGTEEEARSSVETAKKIAIGLMEAGVDAIILEAIAEKEELLPFLKELVEEKEKELREAAKKYGAKLRILVGTLDDLEELRAQAEAIAAELEA
B21: FBXL12_hotspot_16_24 (protein)
chain: PVRILVIRQASTQRTPEGVAYQREAAVAAARAGMDAVILVGLAEREEDVPEMEALVADFEAAVRAANPDIIVEGAVARTEEEAEALKAALLARVEARLAA
B22: FBXL12_hotspot_186_34 (protein)
chain: MELKITLSEDMSVEQMEAGLKLAVEILQGLRDRELLDDLVAAARSLLKSLKENVARIKKPEFKEVAKKALEEVAKIVKEAAERFPEVEELKEVAKELEEA
B23: FBXL12_hotspot_147_12 (protein)
chain: REMTVVVQLGSSAESTAAYAAEVVLGLAQAGVDRIRVVVRTRDHEQALLAARELARADARAPASVTIELTFEGLTPEQVAEALAVYAETLAAERARLAAA
B24: FBXL12_hotspot_186_36 (protein)
chain: MELRVRFGPDDSVEQMRAGVDIAVAIVEGLAEAGRLEDFVEAARSLLDSLEANAARIKDPAHRAVFAEAVARLLEIAERVAKAYPENEDIKEVAERLKAA
B25: FBXL12_hotspot_186_38 (protein)
chain: MELRIRFSPTMSVEQMRAGAQIAVDILRELARRGRWEDLVEAARSLLESLRAARARIRDPEFAEVAAEALERVAAILEEAAKRHPDDEAIHAALEEVKAA
B26: FBXL12_hotspot_186_26 (protein)
chain: MDLQIRVTLSPDLETARSGLEYAVGLLESLVERGLLESARSLVRSLIEAARKLVKETKDPEVRAAVIEALRRVAEILAKRPELEESRRLVEEAIKELEEE
B27: FBXL12_hotspot_147_14 (protein)
chain: MKVTIRVVLEEGSETTVEMAIELAKGLHEAGVEEIRVEVEARDPEVALAAAERLAVEIGRGADVAEIRAFDRETGELLRRLDREEIRRIRAAAEEAEAAA
B28: FBXL12_hotspot_141_11 (protein)
chain: KGLLIVIMTSSIPEEKREEIKKHAEEAAKKAGIELIFEVAENEEEAEKIKEELLKEAEEKGYDVIGVLTVTDPNMDVERVKAYVEALVEWIKAKLEQLKA
B29: FBXL12_hotspot_186_29 (protein)
chain: SDLQVRVRLGDDLETTRSTLEYAVALAAALKARGLTASLRSLARSVRESAIARLRASDDPEIYEAIRAALEALAAVVADDPEARAIVEEALAEVERLRAE
B30: FBXL12_hotspot_186_30 (protein)
chain: MDLEVRVGLGEDLETTKSTLDYAVALAEALAARGLTASLVSLARSVRESAIEVLKKTKDEEIYEAILEALKRMAEIVKDNPEALAIVEEAIKEVEKLKKE
B31: FBXL12_hotspot_186_35 (protein)
chain: MKLRISFAPTDSPEQIRAGVDIAVAIVAGLAAAGRLEDFVEAVRSLLESLQANRARIQRPEHHAVFDAAIERLAALAAEVAAAHPDNAEVAAALARLKAA
B32: FBXL12_hotspot_16_18 (protein)
chain: REIIVVVGLLEAERVESTLTTARDIVAGLREAGVDRVDVVIYTETPEAAAKLAELRPTIVAAIEAEVAAAGGRLSVHDTREAAEATREAILAEIDEREAA

Target: T1, FBXL12, Q9NXK8
Experiment: median log2 fold change of GCK-ALFA target abundance (FLAG IP / Myc IP barcode read proportion) (log2 ratio); each designed protein is fused to an ALFA-tag nanobody in HEK293 cells to bring the named protein to FLAG-tagged glucokinase (GCK); Myc marks an untargeted standard; higher = target protein stabilised (more abundant)
Conditions: target protein: 3xFLAG-MCP-GCK-ALFA reporter; HEK293 landing pad (RPLP)
Experimental: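 LABEL-seq trans screen in HEK293 landing-pad cells. Each de novo designed 100-aa effector handle, binding the indicated effector (E3 ligase, DUB or autophagy protein), is fused to a constant NbALFA target handle and induced with 2 ug/mL doxycycline. A FLAG-MCP-GCK-ALFA target and a Myc-MCP standard reporter were transfected, and after 48 h circRNA barcodes were recovered by anti-FLAG and anti-Myc IP and sequenced. The value is the median across barcodes (at least 3 per design) of log2(FLAG/Myc read-proportion ratio), with the two transfection replicates pooled. Negative values mean degradation and positive values mean stabilisation of the target.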

| Binder | median log2 fold change |
| --- | --- |
| B1 | 0.127 |
| B2 | -0.0622 |
| B3 | 0.172 |
| B4 | -0.0487 |
| B5 | 0.222 |
| B6 | 0.127 |
| B7 | -0.165 |
| B8 | 0.0399 |
| B9 | -0.132 |
| B10 | 0.23 |
| B11 | 0.165 |
| B12 | -0.0797 |
| B13 | 0.0938 |
| B14 | 0.34 |
| B15 | 0.143 |
| B16 | 0.157 |

| Binder | median log2 fold change |
| --- | --- |
| B17 | 0.108 |
| B18 | -0.0786 |
| B19 | 0.0857 |
| B20 | -0.134 |
| B21 | 0.171 |
| B22 | 0.294 |
| B23 | -0.623 |
| B24 | 0.111 |
| B25 | -0.00819 |
| B26 | 0.196 |
| B27 | 0.119 |
| B28 | 0.126 |
| B29 | -0.229 |
| B30 | 0.1 |
| B31 | 0.0482 |
| B32 | 0.0965 |
